From PubChem BioAssay (NCATS) come the findings set out here.

Records with an inconclusive call do not appear. Unmarked numbers belong to inactive results. The source made the active and inactive calls. Calls follow the shape of the dose curve; as a rule, active = well fitted curve in the direction sought with a large enough effect; inconclusive = small, poorly fitted or top-dose-only effect, or another doubt; inactive = no such curve, though single readings can be large; an effect the other way counts as inactive or inconclusive.

One assay relates to CRL-7250. Description: Cytotoxic Profiling of Annotated Libraries Using Quantitative High-Throughput Screening (AID 1296008). Also: nearly all actives have a fitted effect of over 60% in size. Also: potency is read from the fitted curve at half-maximal effect. As to max response: % is scaled to controls: 0 for no effect and ±100 for the full control effect. To be noted: Five cell lines viability, CellTiter-Glo ATP luminescence, 48-72 h; max response: hits give low values. In a few lines: (§1)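 Compounds were pin-transferred onto cells and incubated 48 or 72 hr at 37 degree Celsius, 95% humidity. CellTiter-Glo was added, plates sat 10 min at room temperature, then ATP-coupled luminescence was imaged as the viability read-out.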

The next assay relates to HEK293. The description is as above. To be noted: Five cell lines viability, CellTiter-Glo ATP luminescence, 48-72 h; max response: hits give low values. In a few lines:
as §1

Assay [1] has as its system HaCat. Described as above. To be noted: Five cell lines viability, CellTiter-Glo ATP luminescence, 48-72 h; max response: hits give low values. In short, it runs like this: as §1
Background: In ATP-based viability assays light output follows the ATP content of the culture.

The test system of another assay is NIH3T3. The assay is described as above. The settings on record: Five cell lines viability, CellTiter-Glo ATP luminescence, 48-72 h; max response: hits give low values. In short, it runs like this:
as §1

The subject of another assay is C33A. Briefly: Primary qHTS to identify gynecologic anti-cancer compounds using libraries of approved drugs and bioactive compounds (AID 1345084). Also: nearly all actives have a fitted effect of over 55% in size. Also: potency is read from the fitted curve at half-maximal effect. The settings on record: Gynecologic cancer cell panel viability, ATPlite luminescence, 48 h; series mostly up to 57.5 µM. In a few lines:
(§2)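 Luminescence from the ATPlite ATP-monitoring reagent indicates viable cell number; lower signal means cytotoxicity. Cells received compound 16 h after seeding and were exposed for 48 h across five concentrations.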
Background: In qHTS, concentration-response curves come from the screen itself.

The test system of another assay is CASKI. The description is as above. To be noted: Gynecologic cancer cell panel viability, ATPlite luminescence, 48 h; series mostly up to 57.5 µM. In short, it runs like this: as §2
Another assay deals with Es-2. Described as above. To be noted: Gynecologic cancer cell panel viability, ATPlite luminescence, 48 h; series mostly up to 57.5 µM. In a few lines: as §2
For a further assay, the system named is HeLa. The description is as above. To be noted: Gynecologic cancer cell panel viability, ATPlite luminescence, 48 h; series mostly up to 57.5 µM. In short, it runs like this: as §2
A further assay has as its system Hek293T. Described as above. To be noted: Gynecologic cancer cell panel viability, ATPlite luminescence, 48 h, control line for the selectivity index; series mostly up to 57.5 µM. In short, it runs like this: as §2
A further assay relates to JEG-3. The description is as above. To be noted: Gynecologic cancer cell panel viability, ATPlite luminescence, 48 h; series mostly up to 57.5 µM. In short, it runs like this: as §2
A further assay relates to OV90. The assay is described as above. The settings on record: Gynecologic cancer cell panel viability, ATPlite luminescence, 48 h; series mostly up to 57.5 µM. In short, it runs like this: as §2
For the next assay, the system named is PA-1. The description is as above. The settings on record: Gynecologic cancer cell panel viability, ATPlite luminescence, 48 h; series mostly up to 57.5 µM. In short, it runs like this:
as §2

The subject of a further assay is CAOV3. The description is as above. The settings on record: Gynecologic cancer cell panel viability, ATPlite luminescence, 48 h; series mostly up to 57.5 µM. In short, it runs like this: as §2
Assay [2] deals with HACAT. Briefly: qHTS assay to identify novel small-molecules to repurpose for Merkel cell carcinoma treatment (AID 1296009). Also: nearly all actives have a fitted effect of over 60% in size. To be noted: MCC and control cell lines, CellTiter-Glo viability, 72 h; at 44.8 µM (top of the series) unless noted. In short, it runs like this:
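Luminescence from CellTiter-Glo, read 10 min after addition at room temperature, reported viability following a 72 hr, 37 degree celsius treatment with NPC or MIPE compounds in titration; values normalized to plate controls.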

Turning to `CCCC1(CCC)CCC2(CCN(CCCN(CC)CC)C2)CC1`, the Potency was 4110 nM (active) in the assay with CRL-7250; 1840 nM (active) in the assay with HEK293; 4610 nM (active) in the assay on HaCat [1]; 3660 nM (active) in the assay on NIH3T3; 6310 nM (active) in the assay with C33A; 8910 nM (active) in the assay with CASKI. For the same compound, the Potency is 10000 nM (active) in the assay on Es-2; 7080 nM (active) in the assay with HeLa; 8910 nM (active) with Hek293T; 5620 nM (active) in the assay with JEG-3; 7080 nM (active) with OV90; 5010 nM (active) in the assay with PA-1.

Consider `CCc1c[nH]c2ncnc(N3CC[C@](N)(CNC(=O)c4ccc(F)cc4F)C3)c12`, for which the max response in the assay with CRL-7250 is -13.8%; in the assay on HaCat [1], -5.86%; with NIH3T3 it was 4.64%. For the same compound, the Potency in the assay on HEK293 was 1160 nM (active); in the assay with Hek293T, 1410 nM (active). For the same compound, the Potency result in the assay on CAOV3, in the assay on CASKI, in the assay with Es-2, in the assay with HeLa and in the assay with JEG-3 was “inactive” throughout.

In the case of `COC(C)(C)CCn1nc(Nc2c(C)cccc2C)c2cnc(Nc3ccc(OCCN4CCCC4)c(F)c3)nc21`, the Potency in the assay with CRL-7250 is 1160 nM (active); in the assay with HEK293, 7310 nM (active); in the assay with HaCat [1], 1300 nM (active); in the assay on NIH3T3, 411 nM (active); in the assay with Es-2, 15800 nM (active); in the assay with OV90, 14100 nM (active). In addition, the Potency in the assay with PA-1 was 2820 nM (active).

Take `COC(=O)N1CCC(n2ncc3c(N4CCOCC4)nc(-c4ccc(NC(=O)NC5CC5)cc4)nc32)CC1`: the Potency with CRL-7250 is 259 nM (active); with HEK293, 291 nM (active); in the assay on HaCat [1], 6510 nM (active); in the assay with NIH3T3, 651 nM (active); in the assay with Hek293T, 631 nM (active); in the assay on OV90 it was 501 nM (active). Further, the Potency in the assay with PA-1 was 1410 nM (active). For the same compound, the Potency entry with JEG-3 was “inactive”.

As to `CN1CCC(NC(=O)c2cc(-c3c(O)cc(O)cc3Oc3ccc([N+](=O)[O-])cc3)on2)CC1`, the Potency is 366 nM (active) with CRL-7250; 206 nM (active) with HEK293; 1460 nM (active) in the assay on HaCat [1]; 5800 nM (active) with NIH3T3; 708 nM (active) in the assay on C33A; 398 nM (active) in the assay with CAOV3. Further, the values for the Potency with Hek293T and with PA-1 were 1000 nM (active) and 794 nM (active), respectively. Further, the Potency entry in the assay with HeLa is “inactive”.

With `FC(F)(F)c1ccc(/C=C/c2nc(COc3ccc(CCCCn4ccnn4)cc3)co2)cc1`, the Potency in the assay with CRL-7250 was 65.1 nM (active); in the assay on HEK293 it was 29.1 nM (active). The max response is -23.7% with HaCat [1] and -18.7% in the assay on NIH3T3. In addition, the Potency result with CAOV3, in the assay with HeLa and in the assay on Hek293T was “inactive” throughout.

As for `COc1cc(N2CCC(N3CCN(C)CC3)CC2)ccc1Nc1ncc(Cl)c(Nc2ccccc2P(C)(C)=O)n1`, the Potency is 2060 nM (active) with CRL-7250; 5800 nM (active) in the assay with HEK293; 1840 nM (active) with HaCat [1]; 1640 nM (active) in the assay with NIH3T3; 2240 nM (active) with CAOV3; 10000 nM (active) in the assay on CASKI. For the same compound, the results for the Potency in the assay on HeLa and in the assay with PA-1 were 6310 nM (active) and 11200 nM (active), respectively. For the same compound, the Potency entry with JEG-3 is “inactive”.

For the compound `COc1cc(O)c2c(c1)C1OC1C[C@H](O)[C@H](O)C(=O)/C=C\C[C@H](C)OC2=O` (stereo partly specified), the Potency is 20600 nM (active) in the assay with CRL-7250, 3660 nM (active) in the assay on HEK293, 8200 nM (active) in the assay with HaCat [1] and 2060 nM (active) with NIH3T3. Moreover, the Potency entry in the assay with HeLa is “inactive”.

Regarding `COC(=O)C1=CO[C@@H](O[C@@H]2O[C@H](CO)[C@@H](O)[C@H](O)[C@H]2O)[C@H]2[C@@H]1C=C[C@]21C=C([C@H](C)OC(=O)/C=C/c2ccc(O)cc2)C(=O)O1`, the Potency in the assay with CRL-7250 is 1220 nM (active); in the assay with HEK293, 1720 nM (active); in the assay with HaCat [1] it was 3850 nM (active); in the assay on NIH3T3 it was 3060 nM (active); in the assay with PA-1, 12600 nM (active). In the assay on OV90, the Potency entry was “inactive”.

On to `CC(C)NCCCn1c(Sc2cc3c(cc2I)OCO3)nc2c(N)ncnc21`, for which the Potency is 411 nM (active) in the assay on CRL-7250; 184 nM (active) in the assay on HEK293; 231 nM (active) in the assay on HaCat [1]; 291 nM (active) with NIH3T3; 1580 nM (active) in the assay with C33A; 1580 nM (active) in the assay on CAOV3. Besides, the Potency in the assay with OV90 is 398 nM (active). For the same compound, the Potency result in the assay with HeLa was “inactive”.

As for `CCc1cc(C(N)=O)ccc1-n1nc(C(C)C)c2c(-n3cnc(-c4cnn(C)c4)c3)ccnc21`, the Potency in the assay on CRL-7250 is 4110 nM (active); in the assay on NIH3T3, 1300 nM (active). Besides, the max response is -117% with HEK293 and -102% with HaCat [1]. Moreover, the Potency entry in the assay with CASKI, in the assay on Es-2, with HeLa and in the assay with JEG-3 was “inactive” each time.

In the case of `Cc1ccc(C(=O)Nc2ccc(CN3CCN(C)CC3)c(C(F)(F)F)c2)cc1C#Cc1cnc2[nH]ncc2c1`, the Potency in the assay with CRL-7250 is 58 nM (active); in the assay with HEK293 it was 5800 nM (active); in the assay with HaCat [1], 1640 nM (active); in the assay on NIH3T3 it was 580 nM (active); with OV90, 3160 nM (active).

For the compound `Cc1cccc(-c2[nH]ncc2-c2ccnc3ccccc23)n1`, the max response was -17.2% with CRL-7250 and -23.7% with HEK293. The compound was called inactive in the assay with HaCat [1] and in the assay with HACAT [2]. Also, the Potency result in the assay with C33A, with CAOV3, with CASKI, in the assay with Es-2, in the assay on HeLa and in the assay with Hek293T was “inactive” throughout. Further, the Potency entry with JEG-3 and in the assay with PA-1 was “inactive” each time.

On to `C/C1=C\[C@@H](C)C[C@@H](C)[C@@H](Cc2cnco2)OC(=O)/C(C)=C/[C@@H](C)C[C@@H](C)[C@@H](Cc2cnco2)OC1=O`, for which the values for the Potency in the assay on CRL-7250 and with HEK293 were 2520 nM (active) and 632 nM (active), respectively. Moreover, the max response in the assay on HaCat [1] was -7.73%; with NIH3T3 it was -16.6%. For the same compound, the Potency entry in the assay on C33A, with CAOV3, in the assay on HeLa, in the assay with JEG-3, in the assay with OV90 and in the assay on PA-1 was “inactive” each time.
